Records with an inconclusive call do not appear. A call without a number means that no potency is given here. Active and inactive are the calls of the source. Calls follow the shape of the dose curve; as a rule, active = well fitted inhibition curve with a large enough effect; inconclusive = small, poorly fitted or top-dose-only effect; inactive = no such curve, though single readings can be large or run the other way.

This test has as its target Retinaldehyde dehydrogenase 3 (Homo sapiens) (UniProt P47895). As to the kind of experiment: qHTS for Inhibitors of the Aldehyde Dehydrogenase Family (ALDH1A3) Primary screen (AID 2061315). Conditions: ALDH inhibition qHTS; series mostly up to 56 µM. A general note: In qHTS, concentration-response curves come from the screen itself.
For the compound `COC(=O)[C@]1(C)CCC[C@@]2(C)C(=O)CC[C@H]3C(=O)C=C(CC[C@@H]21)C3O` (stereo partly specified), the Potency entry was “inactive”.

In the case of `COc1cc(C)c(C(=O)O[C@H]2[C@@H](OC(C)=O)[C@H](n3ccc(=O)[nH]c3=O)O[C@@H]2CO)c(OC)c1`, the Potency entry was “inactive”.

Take `CC(C)(O)C1=CCC23COC(C2)C(O)(C(=O)O)CCC13` (stereo unspecified): the Potency entry was “inactive”.

For the compound `COC(=O)C1=CO[C@@H](O[C@@H]2O[C@H](CO)[C@@H](O)[C@H](O)[C@H]2O)C2C1CC(O)C2C` (stereo partly specified), the Potency entry was “inactive”.

Regarding `O=C(Nc1ccn(Cc2c(F)cccc2C(F)(F)F)n1)c1c(F)cccc1F`, the Potency result is “inactive”.

For the compound `CC(=O)O[C@H]1CC2C(COC(=O)CC(C)C)=CO[C@@H](OC(=O)CC(C)C)C2[C@]12CO2` (stereo partly specified), the Potency entry was “inactive”.

In the case of `CC(C)c1cc2c(c(O)c1O[C@@H]1O[C@H](CO)[C@@H](O)[C@H](O)[C@H]1O)CC1(O)CCC(O)C(C)(C)C1CC2` (stereo partly specified), the Potency entry was “inactive”.

Consider `C=C1CC2(C(=O)O)CC1CCC2C1(C)CCCC2(C)C(=O)OC(O)C21` (stereo unspecified), for which the Potency result is “inactive”.

As for `C=C1C(=O)O[C@@H]2[C@H]1CC[C@H](C)C(CCC(=O)O)C2(C)O` (stereo partly specified), the Potency entry was “inactive”.

For `C[C@@H]1C[C@H](O)/C=C/[C@H](O)[C@@H](O)CC(=O)O1`, the Potency entry is “inactive”.

For `N#Cc1ccc(Nc2nc(-c3ccc(O)cc3O)cs2)cc1C(F)(F)F`, the Potency entry is “inactive”.

Values taken from PubChem BioAssay (NCATS).
